log2 fold change data for 9 targets are collected here from the supplement of paper PMC10849652.

About 8,800 targets were measured; listed, in parts, are those with a hit and a random draw of the rest. About 0.5% of all pairs of compound and target were hits. A number with no mark means an inactive call.

Test in all cases: log2 fold change, soluble protein after heating vs DMSO (PISA); higher = thermal stabilisation; K562 lysate, 10 uM; active = over 0.2 and 3.5 SD of the protein, either way, in both replicates (recomputed)
Compound in assay [1]: C1=CC=C(C=C1)[C@H](COC2=CC3=C(C=C2)NC(=O)N3)NC(=O)C4=CC=CN(C4=O)CC5=CC(=C(C=C5)F)F
A digest of the protocol: (§1)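 The values are log-two fold changes in thermal stability compared with solvent controls and come from duplicates. They were obtained by TMTpro 16plex LC-MS/MS, with channel sums equalised, on the supernatant after 21,000xg for 90 min. That supernatant came from crude K562 extract at 1 mg/mL protein treated with 10 μM compound for 30 min, heated for 3 min across 48°C-58°C, pooled and brought to 0.5% NP-40 at 4°C.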

Compound in assay [2]: CC1=C(SC2=C1C(=N[C@H](C3=NN=C(N32)C)CC(=O)N)C4=CC=C(C=C4)Cl)C
A digest of the protocol:
as §1

Compound in assay [3]: CC1=C2C(=CC=C1)N=C(N(C2=O)C3=CC=CC=C3C)CN4C=NC5=C(N=CN=C54)N
A digest of the protocol: as §1

Compound in assay [4]: Cc1sc2c(c1C)C(c1ccc(Cl)cc1)=N[C@@H](CC(=O)OC(C)(C)C)c1nnc(C)n1-2
A digest of the protocol: as §1

Compound in assay [5]: c1ccc([C@@H]2C[C@H]2NC2CCNCC2)cc1
A digest of the protocol: as §1

Chain of UniProt Q8WVR3 (Q8WVR3 whole entry, looked up): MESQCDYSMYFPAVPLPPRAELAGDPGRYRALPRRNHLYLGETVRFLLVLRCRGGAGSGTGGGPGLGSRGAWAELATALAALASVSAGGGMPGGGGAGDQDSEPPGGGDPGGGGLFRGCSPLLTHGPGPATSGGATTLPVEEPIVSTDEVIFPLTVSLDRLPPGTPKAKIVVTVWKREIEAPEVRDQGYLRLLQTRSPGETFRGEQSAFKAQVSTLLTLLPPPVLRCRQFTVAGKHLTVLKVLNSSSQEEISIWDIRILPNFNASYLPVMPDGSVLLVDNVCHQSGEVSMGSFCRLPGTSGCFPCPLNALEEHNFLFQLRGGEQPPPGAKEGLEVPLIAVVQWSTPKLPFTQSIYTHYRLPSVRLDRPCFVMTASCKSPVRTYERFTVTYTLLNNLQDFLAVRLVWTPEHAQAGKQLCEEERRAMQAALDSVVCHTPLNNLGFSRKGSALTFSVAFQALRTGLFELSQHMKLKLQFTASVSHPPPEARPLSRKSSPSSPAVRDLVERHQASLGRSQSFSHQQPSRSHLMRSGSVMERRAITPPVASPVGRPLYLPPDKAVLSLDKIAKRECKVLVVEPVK
Chain of UniProt Q14703 (Q14703 whole entry, looked up): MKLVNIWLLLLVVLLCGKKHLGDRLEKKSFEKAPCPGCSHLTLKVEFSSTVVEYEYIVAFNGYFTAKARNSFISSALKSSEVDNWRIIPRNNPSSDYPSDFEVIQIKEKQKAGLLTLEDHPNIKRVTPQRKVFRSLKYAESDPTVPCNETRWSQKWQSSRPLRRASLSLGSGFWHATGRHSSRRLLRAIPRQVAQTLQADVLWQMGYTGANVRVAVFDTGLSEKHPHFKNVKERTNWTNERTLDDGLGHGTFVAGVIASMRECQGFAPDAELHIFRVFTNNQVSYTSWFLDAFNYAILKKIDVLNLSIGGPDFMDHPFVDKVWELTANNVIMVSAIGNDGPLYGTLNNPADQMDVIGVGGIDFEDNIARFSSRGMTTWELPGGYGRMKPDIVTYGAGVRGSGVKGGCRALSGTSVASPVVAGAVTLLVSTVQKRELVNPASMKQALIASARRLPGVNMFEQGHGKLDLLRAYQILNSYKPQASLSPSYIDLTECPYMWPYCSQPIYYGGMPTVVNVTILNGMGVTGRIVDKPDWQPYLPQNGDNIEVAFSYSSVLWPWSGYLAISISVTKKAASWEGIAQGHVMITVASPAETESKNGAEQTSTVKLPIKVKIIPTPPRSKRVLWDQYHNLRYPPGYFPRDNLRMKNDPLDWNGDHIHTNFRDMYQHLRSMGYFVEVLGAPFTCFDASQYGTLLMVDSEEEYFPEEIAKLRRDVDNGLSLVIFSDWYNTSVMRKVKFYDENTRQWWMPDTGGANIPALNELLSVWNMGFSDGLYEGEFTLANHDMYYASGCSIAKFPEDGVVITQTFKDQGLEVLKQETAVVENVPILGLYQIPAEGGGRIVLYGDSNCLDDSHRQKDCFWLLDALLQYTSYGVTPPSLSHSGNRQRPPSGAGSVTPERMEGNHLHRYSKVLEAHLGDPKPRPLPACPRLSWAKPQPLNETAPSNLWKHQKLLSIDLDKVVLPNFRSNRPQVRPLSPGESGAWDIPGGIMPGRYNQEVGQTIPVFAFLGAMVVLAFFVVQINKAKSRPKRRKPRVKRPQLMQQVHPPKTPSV
Chain of UniProt Q99797 (Q99797 whole entry, looked up): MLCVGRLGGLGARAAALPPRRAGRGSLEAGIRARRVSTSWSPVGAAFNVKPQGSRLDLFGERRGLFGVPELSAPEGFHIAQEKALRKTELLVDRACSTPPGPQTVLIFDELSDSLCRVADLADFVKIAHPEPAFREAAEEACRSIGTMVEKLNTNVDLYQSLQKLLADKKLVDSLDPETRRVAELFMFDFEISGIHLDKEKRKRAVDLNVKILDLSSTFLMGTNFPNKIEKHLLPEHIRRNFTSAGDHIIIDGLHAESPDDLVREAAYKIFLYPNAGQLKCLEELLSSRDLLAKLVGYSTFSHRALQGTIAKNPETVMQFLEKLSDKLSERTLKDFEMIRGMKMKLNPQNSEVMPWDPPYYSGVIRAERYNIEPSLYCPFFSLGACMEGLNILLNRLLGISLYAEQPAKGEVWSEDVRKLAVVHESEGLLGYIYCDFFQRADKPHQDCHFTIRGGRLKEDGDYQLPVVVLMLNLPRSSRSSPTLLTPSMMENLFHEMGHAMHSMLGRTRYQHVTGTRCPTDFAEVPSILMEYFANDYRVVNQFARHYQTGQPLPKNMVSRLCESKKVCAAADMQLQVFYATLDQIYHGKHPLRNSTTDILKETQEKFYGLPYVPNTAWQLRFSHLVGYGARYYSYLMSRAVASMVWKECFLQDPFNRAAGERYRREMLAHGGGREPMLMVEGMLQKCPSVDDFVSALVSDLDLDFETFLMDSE
Chain of UniProt O60337 (O60337 whole entry, looked up): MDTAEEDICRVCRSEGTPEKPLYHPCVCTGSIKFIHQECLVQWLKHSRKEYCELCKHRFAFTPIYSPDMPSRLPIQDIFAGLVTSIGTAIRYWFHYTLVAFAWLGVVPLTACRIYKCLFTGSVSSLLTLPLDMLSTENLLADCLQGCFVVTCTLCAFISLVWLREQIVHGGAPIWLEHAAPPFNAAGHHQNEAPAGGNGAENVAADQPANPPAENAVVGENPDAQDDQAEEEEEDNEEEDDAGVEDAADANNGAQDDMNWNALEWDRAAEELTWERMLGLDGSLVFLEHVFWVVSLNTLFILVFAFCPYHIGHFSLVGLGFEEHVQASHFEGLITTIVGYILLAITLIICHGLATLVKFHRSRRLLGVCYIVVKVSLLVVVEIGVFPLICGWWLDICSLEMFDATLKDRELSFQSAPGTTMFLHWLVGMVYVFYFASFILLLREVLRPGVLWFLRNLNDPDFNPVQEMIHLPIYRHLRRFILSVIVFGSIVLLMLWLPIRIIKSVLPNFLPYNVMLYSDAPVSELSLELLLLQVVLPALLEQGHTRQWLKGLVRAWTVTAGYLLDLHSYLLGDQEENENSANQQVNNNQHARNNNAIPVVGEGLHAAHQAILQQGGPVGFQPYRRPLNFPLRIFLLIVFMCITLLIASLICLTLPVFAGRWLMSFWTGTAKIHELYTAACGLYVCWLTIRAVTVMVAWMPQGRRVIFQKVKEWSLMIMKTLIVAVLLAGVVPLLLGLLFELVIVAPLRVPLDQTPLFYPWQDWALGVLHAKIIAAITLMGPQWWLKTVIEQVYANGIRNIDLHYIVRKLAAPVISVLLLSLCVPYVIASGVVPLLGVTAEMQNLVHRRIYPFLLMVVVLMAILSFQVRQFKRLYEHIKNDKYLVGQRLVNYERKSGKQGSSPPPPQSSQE
Chain of UniProt Q8N4C8 (Q8N4C8 whole entry, looked up): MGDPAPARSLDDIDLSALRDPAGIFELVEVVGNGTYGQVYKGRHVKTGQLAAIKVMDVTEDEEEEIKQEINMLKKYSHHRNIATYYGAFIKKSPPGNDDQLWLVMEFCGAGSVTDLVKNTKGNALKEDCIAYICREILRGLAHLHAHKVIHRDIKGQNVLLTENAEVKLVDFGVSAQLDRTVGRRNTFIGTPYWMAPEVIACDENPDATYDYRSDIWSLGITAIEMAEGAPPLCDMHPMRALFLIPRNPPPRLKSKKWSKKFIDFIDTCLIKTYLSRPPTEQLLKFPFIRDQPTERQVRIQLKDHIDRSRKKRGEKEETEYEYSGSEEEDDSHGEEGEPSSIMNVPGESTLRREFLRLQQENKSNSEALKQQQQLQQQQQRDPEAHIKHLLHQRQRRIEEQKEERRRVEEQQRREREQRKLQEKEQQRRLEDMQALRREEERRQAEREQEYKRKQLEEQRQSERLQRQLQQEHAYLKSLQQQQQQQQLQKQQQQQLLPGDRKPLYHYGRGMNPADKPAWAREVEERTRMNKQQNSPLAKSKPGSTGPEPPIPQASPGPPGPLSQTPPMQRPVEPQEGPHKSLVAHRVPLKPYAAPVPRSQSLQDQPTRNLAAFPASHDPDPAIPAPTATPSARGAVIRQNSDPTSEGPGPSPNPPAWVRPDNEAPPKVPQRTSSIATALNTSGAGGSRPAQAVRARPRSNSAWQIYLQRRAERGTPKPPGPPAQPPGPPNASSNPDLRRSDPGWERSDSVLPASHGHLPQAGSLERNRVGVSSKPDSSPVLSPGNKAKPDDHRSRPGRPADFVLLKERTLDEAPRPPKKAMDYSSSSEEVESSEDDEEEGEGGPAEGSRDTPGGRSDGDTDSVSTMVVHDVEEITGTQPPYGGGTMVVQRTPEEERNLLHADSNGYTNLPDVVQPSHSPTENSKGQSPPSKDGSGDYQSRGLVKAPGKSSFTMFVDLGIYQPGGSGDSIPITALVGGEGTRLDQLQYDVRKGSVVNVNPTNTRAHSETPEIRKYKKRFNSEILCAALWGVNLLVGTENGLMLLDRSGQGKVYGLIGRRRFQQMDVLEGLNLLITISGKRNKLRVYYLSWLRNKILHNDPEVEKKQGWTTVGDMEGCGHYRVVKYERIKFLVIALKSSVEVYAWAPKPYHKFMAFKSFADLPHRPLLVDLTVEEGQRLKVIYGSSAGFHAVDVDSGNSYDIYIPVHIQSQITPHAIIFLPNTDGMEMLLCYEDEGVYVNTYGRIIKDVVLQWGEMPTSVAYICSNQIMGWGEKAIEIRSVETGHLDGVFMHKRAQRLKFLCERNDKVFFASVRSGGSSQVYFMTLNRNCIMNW
Chain of UniProt Q16644 (Q16644 whole entry, looked up): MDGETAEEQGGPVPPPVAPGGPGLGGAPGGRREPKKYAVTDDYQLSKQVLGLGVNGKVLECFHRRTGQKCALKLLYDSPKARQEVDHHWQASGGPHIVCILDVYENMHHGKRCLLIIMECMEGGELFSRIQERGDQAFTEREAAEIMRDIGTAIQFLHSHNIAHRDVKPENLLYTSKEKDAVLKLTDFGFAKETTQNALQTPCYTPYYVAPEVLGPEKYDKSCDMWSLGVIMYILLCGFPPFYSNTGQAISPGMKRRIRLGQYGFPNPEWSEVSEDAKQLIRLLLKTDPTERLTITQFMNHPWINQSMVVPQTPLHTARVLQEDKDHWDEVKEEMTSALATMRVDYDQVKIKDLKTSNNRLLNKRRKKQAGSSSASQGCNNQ

As for MAP4K5 (UniProt Q9Y4K4), the log2 fold change in assay [1] is 0.069; in assay [2] it was 0.063; in assay [3] it was -0.079; in assay [4], -0.022; in assay [5] it was -0.1.

For the target MAP11 (UniProt Q8WVR3), the log2 fold change is -0.103 in assay [1]; 0 in assay [2]; -0.006 in assay [3]; 0.063 in assay [4]; -0.03 in assay [5].

As to MAPK3 (UniProt P27361), the log2 fold change was 0.008 in assay [1]; 0.006 in assay [2]; -0.05 in assay [3]; 0.036 in assay [4]; -0.048 in assay [5].

Turning to MAPKAPK3 (UniProt Q16644), the log2 fold change was 0.03 in assay [1]; -0.031 in assay [2]; -0.005 in assay [3]; 0.009 in assay [4]; 0.019 in assay [5].

Turning to MIPEP (UniProt Q99797), the log2 fold change in assay [1] is 0.015; in assay [2] it was -0.019; in assay [3], 0.052; in assay [4], 0.028; in assay [5], -0.008.

With MINK1 (UniProt Q8N4C8), the log2 fold change in assay [1] was 0.069; in assay [2], 0.092; in assay [3], -0.149; in assay [4] it was -0.066; in assay [5], 0.086.

On to MBTPS1 (UniProt Q14703), for which the log2 fold change in assay [1] is -0.317 (active); in assay [2], 0.141; in assay [3] it was 0.079; in assay [4], -0.063; in assay [5], 0.017.

As for MCCC1 (UniProt Q96RQ3), the log2 fold change in assay [1] is -0.063; in assay [2] it was 0.015; in assay [3], 0.046; in assay [4], 0.002; in assay [5] it was 0.059.

Turning to MARCHF6 (UniProt O60337), the log2 fold change in assay [1] is -0.269; in assay [2], -0.192; in assay [3], -0.107; in assay [4], -0.082; in assay [5] it was 0.029.
